Reference: PubChem BioAssay (NCI)
Compounds without any hit were thinned out: in the full panel of roughly 83,000, 20% have a hit.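 Note: values are percent growth. 100 is the growth of untreated cells, values between 100 and 0 indicate rising inhibition; between -100 and 0 indicates cell death.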 A number with no mark means an inactive call. Active and inactive are the calls of the source. The calls were made as follows: active = growth percent below 10; inactive = the rest.

Key:
Test in all cases: NCI-60 one-dose screen, 48 h (100 = growth as untreated, 0 = no growth, -100 = all killed)
Conditions in all cases: 10 µM unless noted
[1] = test system: HCT-15 colon
[2] = test system: HT29 colon
[3] = test system: SNB-75 CNS
[4] = test system: SNB-19 CNS
[5] = test system: U251 CNS
[6] = test system: PC-3 prostate
[7] = test system: SK-MEL-5 melanoma
[8] = test system: UACC-62 melanoma
[9] = test system: LOX IMVI melanoma
[10] = test system: SK-MEL-28 melanoma

SMILES	growth [1]	growth [2]	growth [3]	growth [4]	growth [5]	growth [6]	growth [7]	growth [8]	growth [9]	growth [10]
COc1ccc(N(CC(=O)NCCC[Te]c2ccccc2)C(=O)CCSC2=C(C)C(=O)c3ccccc3C2=O)cc1	-15.7% (active)	1.86% (active)	13.2%	-12.4% (active)	-42.7% (active)	0.627% (active)	-96.7% (active)	-25.4% (active)	-50.1% (active)	-18.1% (active)
CC(=O)OC1CCC2C3CCC4=C/C(=N/OC(=O)c5ccc(N(CCCl)CCCl)cc5)CCC4(C)C3CC(C)C12 (configuration not stated)	71.6%	46.8%	70.5%	62.9%	59.3%	77.1%	67.5%	72.5%	15.5%	108%
Cc1ccc(C(=O)NCCCOc2ccc(N3C(N)=NC(N)=NC3(C)C)cc2Cl)cc1S(=O)(=O)F	102%	59.4%	87.6%	72.2%	37.6%	28.5%	32.9%	30.1%	26.7%	104%
CC(C)=CCc1c(O)c(C(=O)CC(C)C)c(O)c2c(-c3ccccc3)cc(=O)oc12	30.3%	66.5%	81.3%	42.1%	41.3%	19.6%	-41.3% (active)	12.2%	68.2%	39.2%
Nc1ccc2c(c1)oc1ccccc12	112%	92.2%	81.1%	110%	94.4%	82.6%	104%	94.9%	109%	104%
CC(C)[C@]12O[C@H]1[C@@H]1O[C@]13[C@]1(O[C@H]1C[C@H]1c4c(C(=O)c5ccccc5)oc(OC(=O)c5ccccc5)c4CC[C@@]13C)[C@@H]2O	5.32% (active)	8.55% (active)	-30.5% (active)	13.8%	12.1%	-0.741% (active)	-51.9% (active)	-28.7% (active)	9.13% (active)	-69.5% (active)
Clc1cc(N2CC2)nc(N2CC2)n1	72.5%	79.8%	70.6%	65.9%	67.9%	65.2%	73.9%	54.4%	51.7%	92.1%
CNC12C3C4C1C1C2C3C41C(=O)N[C@H](C(=O)N(C)[C@H](C[C@@H](OC(C)=O)c1nc(C(=O)N[C@@H](Cc2ccccc2)C[C@H](C)C(=O)OC)cs1)C(C)C)C1CC1 (some centres not stated)	11.4%	-12.6% (active)	26.9%	33.4%	10.1%	16.9%	-54.4% (active)	13.9%	–	62.3%
C[Se]C(=O)c1ccccc1OC(C)=O	81%	11.1%	-42.4% (active)	46.6%	46%	70%	79.3%	58.2%	45.3%	46.1%
COC1=CC(=O)O[C@@H](/C=C/c2ccc3c(c2)OCO3)C1	103%	111%	116%	101%	97.9%	83.5%	116%	94%	98.2%	120%
C[C@]12CC[C@H]3[C@@H](C[C@@H]4SC(Nc5ccccc5)=N[C@@]45CC(O)CC[C@]35C)[C@@H]1CCC2O (some centres not stated)	-30.2% (active)	-38.5% (active)	-5.43% (active)	26.5%	-30.1% (active)	39.2%	34.5%	39.8%	-81.5% (active)	27.3%
CC12CCC=CC1CCC1C2CCC2(C)C(c3ccc(=O)oc3)CCC12O (configuration not stated)	-71.7% (active)	-66.5% (active)	-56.7% (active)	-99.9% (active)	-77.2% (active)	-19.6% (active)	-56.6% (active)	-65.4% (active)	-83.8% (active)	-31.1% (active)
CC[C@H](C)[C@H](NC(=O)[C@H]1CCCCN1C)C(=O)N(C)[C@H](CC(=O)c1nc(C(=O)N[C@@H](Cc2ccccc2)C[C@H](C)C(=O)O)cs1)C(C)C	99.2%	78%	49.3%	55.5%	45.9%	78.3%	56.1%	32.2%	47.2%	81.3%
CCOC(=O)[C@@H](C)C[C@H](Cc1ccccc1)NC(=O)c1csc([C@@H](C[C@H](C(C)C)N(C)C(=O)[C@H](CCC(C)C)NC(=O)[C@H]2CCCCN2C)OC(C)=O)n1	15.2%	-14.9% (active)	37.6%	39.9%	2.75% (active)	13.7%	-25.5% (active)	40.7%	–	64.8%
CC(=O)O[C@H]1C(=O)[C@@]2(C)[C@H]([C@H](OC(=O)c3ccccc3)[C@]3(O)C[C@H](OC(=O)[C@H](OC(=O)OC[C@@H]4COC(C)(C)O4)[C@@H](NC(=O)c4ccccc4)c4ccccc4)C(C)=C1C3(C)C)[C@]1(OC(C)=O)CO[C@@H]1C[C@@H]2O	3.91% (active)	-2.35% (active)	-15.6% (active)	12.7%	17%	22.1%	22%	24.2%	–	52%
C=C1[C@@H](C)[C@H]2[C@H](Cc3ccccc3)NC(=O)[C@]23[C@@H](O)/C=C/[C@@](C)(O)C(=O)[C@@H](C)C/C=C/[C@H]3[C@@H]1O	66.1%	25.3%	-8.47% (active)	40.7%	21.9%	45.2%	77.6%	65.6%	–	67.1%
CCC1CN1CCCCN1CC1CC (configuration not stated)	88.5%	98.2%	81.7%	99.3%	99%	98.5%	99.5%	97.2%	–	90%
COC(=O)CC12CC(NC(=O)c3csc([C@@H](C[C@H](C(C)C)N(C)C(=O)[C@@H](NC(=O)[C@H]4CCCCN4C)C(C)C)OC(C)=O)n3)(C1)C2	11.8%	5.49% (active)	59%	37.8%	17.3%	30.2%	-30.2% (active)	49.7%	–	59.4%
C[C@@]1(CCCCCCCCCc2ccc(O)cc2)C[C@]2(C)OC(=O)C[C@@H]2OO1	83.7%	102%	95%	96.6%	92.8%	61.7%	105%	95.2%	-81.2% (active)	99.5%
CC[C@H](NC(=O)[C@H]1CCCCN1C)C(=O)N(C)[C@H](C[C@@H](OC(C)=O)c1nc(C(=O)N[C@@H](Cc2ccccc2)C[C@H](C)C(=O)O)cs1)C(C)C	6.42% (active)	2.74% (active)	24.9%	17.6%	14.9%	22.9%	-40.3% (active)	27.1%	–	73.7%
CN1CCC(O)(c2ccc(F)cc2)C(C(=O)c2ccc(F)cc2)C1 (configuration not stated)	107%	122%	113%	95.1%	107%	98.4%	102%	100%	–	121%
C=CC[n+]1ccc(-c2cc[n+](CC=C)cc2)cc1	96.4%	29.1%	92.5%	111%	89.4%	90.9%	71.4%	110%	101%	102%
O=P(Oc1ccc(Cl)cc1)(N1CC1)N1CC1	88.7%	72.5%	74.2%	91%	82.6%	76.1%	86.2%	58%	83.1%	98.3%
